The results in this text go back to PubChem BioAssay (NCI).

Compounds without any hit were thinned out: in the full panel of roughly 83,000, 20% have a hit.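 Note: values are percent growth. 100 is the growth of untreated cells, values between 100 and 0 indicate rising inhibition; between -100 and 0 indicates cell death.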 Unmarked numbers belong to inactive results. Activity calls are given as the source filed them. Rule for the calls: active = growth percent below 10; inactive = the rest.

In one test the test system is OVCAR-3 ovarian. Briefly: NCI-60 one-dose screen, 48 h (100 = growth as untreated, 0 = no growth, -100 = all killed). Conditions: 10 µM.
Turning to `Cc1cc2c(C)c3cc(C)c(N)cc3nc2cc1N`, the growth was 14.9%.
In the case of `CCCCCC(=O)c1ccc(OCCCN2CCN(C(=O)OCC)CC2)cc1`, the growth was 104%.
Same read-out and setting: the figure for `COc1cc(/C=N/NC(=O)c2ccccc2Nc2ccnc(C(F)(F)F)c2)ccc1O` is 109%; for `Cc1ccc(CC#N)cc1C` it is 95.4%; for `COc1ccc(-c2nc3ncccn3c2-c2nnc(-c3ccc(F)cc3)o2)cc1` it is 103%.
The same measure, in the same setting: the figure for `O=[P@@]1(c2ccccc2)O[C@H](COCc2ccccc2)[C@@H](OCc2ccccc2)[C@H](OCc2ccccc2)[C@H]1O` is 59.5%.
The same measure, in the same setting: the figure for `O=C1/C(=C\c2ccc(Cl)cc2)CN(C(=S)Nc2ccccc2)C/C1=C\c1ccc(Cl)cc1` is -87.6% (active); for `COc1cc(-c2cc(/C=C/C(=O)c3ccc(Cl)c(Cl)c3)[nH]n2)cc(OC)c1OC` it is 86.5%.
On to `Clc1ccc(Nc2ccnc(NCCCNc3ccnc4cc(Cl)ccc34)n2)cc1`, for which the growth is -19% (active).
Same read-out and setting: next, `O=C1OCC2=C1C(c1ccc(Cl)c(Cl)c1)c1cc3c(cc1N2CCO)OCCO3` (stereo not drawn): -53.7% (active); `NC(=S)N=Nc1c(O)c2ccccc2c2ccccc12`: 29.9%.
As for `Cc1cccc(C)c1NC(=O)c1sc2nc3c(cc2c1N)C(=O)CCC3`, the growth is 100%.
In the case of `Nc1ccc2c(c1)C1(CCC2)NC(=O)NC1=O` (stereo not drawn), the growth was 110%.
`CSc1nc(=O)n(Cc2ccc(Cl)cc2)c(=O)[nH]1`: the growth was 114%.
Same read-out and setting: the figure for `CN1CCC2(CC1)NC(=O)c1c(c3ccc(Cl)c(Cl)c3n1C)C2C#N` (stereo not drawn) is 76%.
Consider `c1ccc2c(c1)oc1c3cccnc3ccc21`, for which the growth is 106%.
On the same count and under the same terms, next, `COc1cc(Cl)cc(-c2nn(-c3cccc(NC(=O)Nc4ccc(Cl)c(Cl)c4)c3)cc2-c2ccncc2)c1`: 4.12% (active); `Cc1cn(C2CCCCO2)c(=O)nc1NO` (stereo not drawn): 109%; `Cc1ccc(Nc2nnc(-c3cc(-c4ccncc4)n(-c4ccccc4)n3)s2)cc1`: 118%.
Still for that read-out and setting: the figure for `CCOC(=O)N/N=C\C(C)=N\NC(=O)OCC` is 106%; for `COc1ccc(-c2cc(/C=C3\C(=O)Nc4ccc(Cl)cc43)[nH]n2)cc1OC` it is 104%.
The same measure, in the same setting: the figure for `CNc1ccc(CSc2ccc(C)cc2)cc1` is 90.6%; for `Nc1nc(N)c2c(ccc3nccc32)[nH]1` it is 75.5%.
On to `O=C(O)c1ccc(Cl)cc1Nc1ccc(F)cc1`, for which the growth is 6.97% (active).
Same read-out and setting: the figure for `CC(C)=CCc1cc(O)cc2c1OC(C=C(C)C)C1=C2C(=O)C2=C(C1=O)S(=O)(=O)CCN2` (stereo not drawn) is 0.638% (active); for `COc1ccc(OC)c(/C=C/c2nc(SCc3ccccc3)n(-c3ccc(Cl)cc3)n2)c1` it is 17.3%.
Still for that read-out and setting: next, `N=C(N)c1ccc(-c2ccc(-c3cccs3)s2)cc1`: 36.7%.
For the compound `Nc1ccn(C2CC(O)C(CO)O2)c(=O)n1` (stereo not drawn), the growth was 123%.
For `S=c1[nH]ccn1-c1c(Cl)cccc1Cl`, the growth was 111%.
On the same count and under the same terms, the figure for `COC(=O)c1c(-c2ccccc2)csc1NC(=O)c1c(-c2ccccc2)noc1C` is 36.7%.
Turning to `Cc1cc(N(CCCNc2ccnc3cc(Cl)ccc23)Cc2cccs2)nc(Cl)n1`, the growth is 55.7%.
Same read-out and setting: next, `NC(=O)CC1(c2ccccc2)CCCCC1`: 103%; `c1ccc(CP(Cc2ccccc2)c2ccccc2)cc1`: 112%; `c1ccc(C(NC2CC3CCC2C3)c2ccccc2)cc1` (stereo not drawn): 114%.
Regarding `CSCCCNC(=O)c1ccc2c(c1)/C(=C/c1[nH]c(C)cc1C)C(=O)N2`, the growth is 45%.
Same read-out and setting: next, `CCN1Cc2c(/C=C/c3ccccc3)nc3ccc(OC)cc3c2N(c2cccc(Cl)c2)C1`: 74.7%; `O=C(Nc1nc2ccccc2s1)Nc1ccc([N+](=O)[O-])cc1Cl`: 38.1%.
As for `CC/C(=C(/c1ccc(OCCN(C)C)cc1)c1ccc(OC(=O)CCC(=O)c2c(C)[nH]c(/C=C3\N=C(c4ccc[nH]4)C=C3OC)c2C)cc1)c1ccccc1`, the growth was 33%.
The same measure, in the same setting: the figure for `O=C(O)C(SC(C(=O)O)c1ccccc1)c1ccccc1` (stereo not drawn) is 114%.

For another test, the system named is HS 578T breast. The test is described as above. Conditions: 10 µM.
For `Cc1cc2c(C)c3cc(C)c(N)cc3nc2cc1N`, the growth is 15.6%.
The same measure, in the same setting: the figure for `CCCCCC(=O)c1ccc(OCCCN2CCN(C(=O)OCC)CC2)cc1` is 102%.
`COc1cc(/C=N/NC(=O)c2ccccc2Nc2ccnc(C(F)(F)F)c2)ccc1O`: the growth is 97.4%.
In the case of `Cc1ccc(CC#N)cc1C`, the growth is 173%.
Still for that read-out and setting: next, `COc1ccc(-c2nc3ncccn3c2-c2nnc(-c3ccc(F)cc3)o2)cc1`: 96%; `O=[P@@]1(c2ccccc2)O[C@H](COCc2ccccc2)[C@@H](OCc2ccccc2)[C@H](OCc2ccccc2)[C@H]1O`: -10.7% (active).
The same measure, in the same setting: the figure for `O=C1/C(=C\c2ccc(Cl)cc2)CN(C(=S)Nc2ccccc2)C/C1=C\c1ccc(Cl)cc1` is -23.1% (active); for `COc1cc(-c2cc(/C=C/C(=O)c3ccc(Cl)c(Cl)c3)[nH]n2)cc(OC)c1OC` it is 90.1%; for `Clc1ccc(Nc2ccnc(NCCCNc3ccnc4cc(Cl)ccc34)n2)cc1` it is -56.7% (active).
On the same count and under the same terms, the figure for `O=C1OCC2=C1C(c1ccc(Cl)c(Cl)c1)c1cc3c(cc1N2CCO)OCCO3` (stereo not drawn) is -13.3% (active); for `NC(=S)N=Nc1c(O)c2ccccc2c2ccccc12` it is 62%; for `Cc1cccc(C)c1NC(=O)c1sc2nc3c(cc2c1N)C(=O)CCC3` it is 93.2%.
For `Nc1ccc2c(c1)C1(CCC2)NC(=O)NC1=O` (stereo not drawn), the growth is 103%.
Same read-out and setting: next, `CSc1nc(=O)n(Cc2ccc(Cl)cc2)c(=O)[nH]1`: 105%; `CN1CCC2(CC1)NC(=O)c1c(c3ccc(Cl)c(Cl)c3n1C)C2C#N` (stereo not drawn): 71.1%; `c1ccc2c(c1)oc1c3cccnc3ccc21`: 93.1%.
Still for that read-out and setting: next, `COc1cc(Cl)cc(-c2nn(-c3cccc(NC(=O)Nc4ccc(Cl)c(Cl)c4)c3)cc2-c2ccncc2)c1`: 28.5%; `Cc1cn(C2CCCCO2)c(=O)nc1NO` (stereo not drawn): 86.8%.
Still for that read-out and setting: the figure for `Cc1ccc(Nc2nnc(-c3cc(-c4ccncc4)n(-c4ccccc4)n3)s2)cc1` is 61.9%.
Turning to `CCOC(=O)N/N=C\C(C)=N\NC(=O)OCC`, the growth is 115%.
As to `COc1ccc(-c2cc(/C=C3\C(=O)Nc4ccc(Cl)cc43)[nH]n2)cc1OC`, the growth is 87.8%.
On the same count and under the same terms, next, `CNc1ccc(CSc2ccc(C)cc2)cc1`: 95.8%; `Nc1nc(N)c2c(ccc3nccc32)[nH]1`: 89.5%; `O=C(O)c1ccc(Cl)cc1Nc1ccc(F)cc1`: 94.3%.
For the compound `CC(C)=CCc1cc(O)cc2c1OC(C=C(C)C)C1=C2C(=O)C2=C(C1=O)S(=O)(=O)CCN2` (stereo not drawn), the growth was 70.3%.
Take `COc1ccc(OC)c(/C=C/c2nc(SCc3ccccc3)n(-c3ccc(Cl)cc3)n2)c1`: the growth is -2.4% (active).
Still for that read-out and setting: next, `N=C(N)c1ccc(-c2ccc(-c3cccs3)s2)cc1`: 104%; `Nc1ccn(C2CC(O)C(CO)O2)c(=O)n1` (stereo not drawn): 111%; `S=c1[nH]ccn1-c1c(Cl)cccc1Cl`: 109%.
As for `COC(=O)c1c(-c2ccccc2)csc1NC(=O)c1c(-c2ccccc2)noc1C`, the growth is 65.9%.
As for `Cc1cc(N(CCCNc2ccnc3cc(Cl)ccc23)Cc2cccs2)nc(Cl)n1`, the growth is 65.4%.
On the same count and under the same terms, next, `NC(=O)CC1(c2ccccc2)CCCCC1`: 115%; `c1ccc(CP(Cc2ccccc2)c2ccccc2)cc1`: 117%; `c1ccc(C(NC2CC3CCC2C3)c2ccccc2)cc1` (stereo not drawn): 111%.
The same measure, in the same setting: next, `CSCCCNC(=O)c1ccc2c(c1)/C(=C/c1[nH]c(C)cc1C)C(=O)N2`: -13.5% (active).
On to `CCN1Cc2c(/C=C/c3ccccc3)nc3ccc(OC)cc3c2N(c2cccc(Cl)c2)C1`, for which the growth is 105%.
In the case of `O=C(Nc1nc2ccccc2s1)Nc1ccc([N+](=O)[O-])cc1Cl`, the growth was 70.7%.
For the compound `CC/C(=C(/c1ccc(OCCN(C)C)cc1)c1ccc(OC(=O)CCC(=O)c2c(C)[nH]c(/C=C3\N=C(c4ccc[nH]4)C=C3OC)c2C)cc1)c1ccccc1`, the growth was 8.4% (active).
On to `O=C(O)C(SC(C(=O)O)c1ccccc1)c1ccccc1` (stereo not drawn), for which the growth was 113%.
